{"source": "PubChem BioAssay AID1159580", "about": "(chemical genetic matrix, 2015)", "experiment": "chemical genetic growth profiling, strain panel (AID 1159580);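 also: tested at 20 µM; growth read once vehicle control cultures reached saturation at 30 °C; 1 = growth at the plate median or of vehicle wells; lower values mean less growth of the strain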", "details": "S. cerevisiae deletion strains, growth OD", "note": "“And” between values parts separate entries of the source, which are not always exact repeats. Equal values may be shown once. Screen size: about 5,500 compounds; about 2,000 (36%) were called active. Not shown: some 18% with an inconclusive outcome. Rule as the data show it: active = normalized growth mostly below about 0.91 (no sharp cut-off); inconclusive = no clear call, values can overlap the other calls; inactive = mostly above about 0.92. The list shows a part of the results."}
{"smiles": "CC/C(=C(/CC)c1ccc(O)cc1)c1ccc(O)cc1", "values": [{"measurement": "normalized growth", "setting": "locus YAL021C, strain ccr4, stronger effect = lower value", "result": "1.09 [resistant] (active)"}, {"measurement": "normalized growth", "setting": "locus YAL026C, strain drs2, stronger effect = lower value", "result": "0.958 (inactive)"}, {"measurement": "normalized growth", "setting": "locus YAL030W, strain snc1, stronger effect = lower value", "result": "1 (inactive)"}, {"measurement": "normalized growth", "setting": "locus YBL061C, strain skt5, stronger effect = lower value", "result": "1 (inactive)"}, {"measurement": "normalized growth", "setting": "locus YBR009C, strain hhf1, stronger effect = lower value", "result": "0.953 (inactive)"}, {"measurement": "normalized growth", "setting": "locus YBR021W, strain FUR4, stronger effect = lower value", "result": "0.992 (inactive)"}, {"measurement": "normalized growth", "setting": "locus YBR023C, strain chs3, stronger effect = lower value", "result": "0.984 (inactive)"}, {"measurement": "normalized growth", "setting": "locus YBR171W, strain sec66, stronger effect = lower value", "result": "0.987 (inactive)"}, {"measurement": "normalized growth", "setting": "locus YBR229C, strain ROT2, stronger effect = lower value", "result": "1 (inactive)"}, {"measurement": "normalized growth", "setting": "locus YBR231C, strain swc5, stronger effect = lower value", "result": "1.03 (inactive)"}, {"measurement": "normalized growth", "setting": "locus YBR279W, strain paf1, stronger effect = lower value", "result": "0.961 (inactive)"}, {"measurement": "normalized growth", "setting": "locus YCL011C, strain gbp2, stronger effect = lower value", "result": "0.976 (inactive)"}, {"measurement": "normalized growth", "setting": "locus YCL016C, strain dcc1, stronger effect = lower value", "result": "0.943 (inactive)"}, {"measurement": "normalized growth", "setting": "locus YCL029C, strain bik1, stronger effect = lower value", "result": "0.962 (inactive)"}, {"measurement": "normalized growth", "setting": "locus YCL061C, strain MRC1, stronger effect = lower value", "result": "1 (inactive)"}, {"measurement": "normalized growth", "setting": "locus YCL069W, strain vba3, stronger effect = lower value", "result": "0.987 (inactive)"}, {"measurement": "normalized growth", "setting": "locus YCR088W, strain abp1, stronger effect = lower value", "result": "1.02 (inactive)"}, {"measurement": "normalized growth", "setting": "locus YDL005C, strain med2, stronger effect = lower value", "result": "1.01 (inactive)"}, {"measurement": "normalized growth", "setting": "locus YDL035C, strain GPR1, stronger effect = lower value", "result": "0.867 (inactive)"}, {"measurement": "normalized growth", "setting": "locus YDL040C, strain nat1, stronger effect = lower value", "result": "1.01 (inactive)"}, {"measurement": "normalized growth", "setting": "locus YDL074C, strain BRE1, stronger effect = lower value", "result": "0.776 (active)"}, {"measurement": "normalized growth", "setting": "locus YDL101C, strain DUN1, stronger effect = lower value", "result": "0.963 (inactive)"}, {"measurement": "normalized growth", "setting": "locus YDL185W, strain tfp1, stronger effect = lower value", "result": "0.997 (inactive)"}, {"measurement": "normalized growth", "setting": "locus YDL192W, strain arf1, stronger effect = lower value", "result": "0.991 (inactive)"}, {"measurement": "normalized growth", "setting": "locus YDR001C, strain nth1, stronger effect = lower value", "result": "1.01 (inactive)"}, {"measurement": "normalized growth", "setting": "locus YDR069C, strain doa4, stronger effect = lower value", "result": "1.02 (inactive)"}, {"measurement": "normalized growth", "setting": "locus YDR101C, strain arx1, stronger effect = lower value", "result": "0.961 (inactive)"}, {"measurement": "normalized growth", "setting": "locus YDR137W, strain rgp1, stronger effect = lower value", "result": "0.49 (active)"}, {"measurement": "normalized growth", "setting": "locus YDR150W, strain NUM1, stronger effect = lower value", "result": "1.01 (inactive)"}, {"measurement": "normalized growth", "setting": "locus YDR159W, strain sac3, stronger effect = lower value", "result": "0.905 (inactive)"}, {"measurement": "normalized growth", "setting": "locus YDR162C, strain NBP2, stronger effect = lower value", "result": "0.754 (active)"}, {"measurement": "normalized growth", "setting": "locus YDR195W, strain ref2", "result": "1.2 [resistant] (active)"}, {"measurement": "normalized growth", "setting": "locus YDR297W, strain sur2, stronger effect = lower value", "result": "1 (inactive)"}, {"measurement": "normalized growth", "setting": "locus YDR318W, strain mcm21, stronger effect = lower value", "result": "0.952 (inactive)"}, {"measurement": "normalized growth", "setting": "locus YDR334W, strain swr1, stronger effect = lower value", "result": "1.04 (inactive)"}, {"measurement": "normalized growth", "setting": "locus YDR335W, strain msn5, stronger effect = lower value", "result": "1.02 (inactive)"}, {"measurement": "normalized growth", "setting": "locus YDR388W, stronger effect = lower value", "result": "0.991 (inactive)"}, {"measurement": "normalized growth", "setting": "locus YDR392W, strain spt3, stronger effect = lower value", "result": "0.869 (inactive)"}, {"measurement": "normalized growth", "setting": "locus YDR502C, strain sam2, stronger effect = lower value", "result": "0.955 (inactive)"}, {"measurement": "normalized growth", "setting": "locus YEL003W, strain gim4, stronger effect = lower value", "result": "1 (inactive)"}, {"measurement": "normalized growth", "setting": "locus YEL037C, strain rad23, stronger effect = lower value", "result": "1.01 (inactive)"}, {"measurement": "normalized growth", "setting": "locus YEL061C, strain CIN8 (second series), stronger effect = lower value", "result": "1.03 (inactive)"}, {"measurement": "normalized growth", "setting": "locus YEL061C, strain CIN8, stronger effect = lower value", "result": "0.999 (inactive)"}, {"measurement": "normalized growth", "setting": "locus YER015W, strain faa2, stronger effect = lower value", "result": "0.945 (inactive)"}, {"measurement": "normalized growth", "setting": "locus YER016W, strain bim1, stronger effect = lower value", "result": "0.958 (inactive)"}, {"measurement": "normalized growth", "setting": "locus YER110C, stronger effect = lower value", "result": "1.03 (inactive)"}, {"measurement": "normalized growth", "setting": "locus YER111C, strain swi4, stronger effect = lower value", "result": "1.05 (inactive)"}, {"measurement": "normalized growth", "setting": "locus YER155C, strain BEM2 (second series), stronger effect = lower value", "result": "1.03 (inactive)"}, {"measurement": "normalized growth", "setting": "locus YER155C, strain BEM2, stronger effect = lower value", "result": "0.979 (inactive)"}, {"measurement": "normalized growth", "setting": "locus YER167W, strain BCK2, stronger effect = lower value", "result": "0.984 (inactive)"}, {"measurement": "normalized growth", "setting": "locus YFR010W, strain ubp6, stronger effect = lower value", "result": "1.04 (inactive)"}, {"measurement": "normalized growth", "setting": "locus YGL078C, strain dbp3, stronger effect = lower value", "result": "0.977 (inactive)"}, {"measurement": "normalized growth", "setting": "locus YGL086W, strain mad1, stronger effect = lower value", "result": "0.955 (inactive)"}, {"measurement": "normalized growth", "setting": "locus YGL167C, strain pmr1, stronger effect = lower value", "result": "0.995 (inactive)"}, {"measurement": "normalized growth", "setting": "locus YGL173C, strain kem1, stronger effect = lower value", "result": "0.959 (inactive)"}, {"measurement": "normalized growth", "setting": "locus YGL227W, strain vid30, stronger effect = lower value", "result": "1.03 (inactive)"}, {"measurement": "normalized growth", "setting": "locus YGL240W, strain doc1, stronger effect = lower value", "result": "0.98 (inactive)"}, {"measurement": "normalized growth", "setting": "locus YGL248W, strain PDE1, stronger effect = lower value", "result": "0.915 (inactive)"}, {"measurement": "normalized growth", "setting": "locus YGL253W, strain hxk2, stronger effect = lower value", "result": "0.989 (inactive)"}, {"measurement": "normalized growth", "setting": "locus YGR135W, strain pre9, stronger effect = lower value", "result": "0.962 (inactive)"}, {"measurement": "normalized growth", "setting": "locus YGR252W, strain gcn5, stronger effect = lower value", "result": "0.921 (inactive)"}, {"measurement": "normalized growth", "setting": "locus YHR013C, strain ard1, stronger effect = lower value", "result": "1.09 (inactive)"}, {"measurement": "normalized growth", "setting": "locus YHR027C, strain rpn1, stronger effect = lower value", "result": "0.98 (inactive)"}, {"measurement": "normalized growth", "setting": "locus YHR030C, strain SLT2, stronger effect = lower value", "result": "0.98 (inactive) and 0.958 (inactive)"}, {"measurement": "normalized growth", "setting": "locus YHR079C, strain IRE1 (second series), stronger effect = lower value", "result": "1.01 (inactive)"}, {"measurement": "normalized growth", "setting": "locus YHR079C, strain IRE1, stronger effect = lower value", "result": "0.96 (inactive)"}, {"measurement": "normalized growth", "setting": "locus YHR094C, strain hxt1, stronger effect = lower value", "result": "1 (inactive)"}, {"measurement": "normalized growth", "setting": "locus YHR129C, strain ARP1, stronger effect = lower value", "result": "0.976 (inactive)"}, {"measurement": "normalized growth", "setting": "locus YHR142W, strain chs7, stronger effect = lower value", "result": "1.03 (inactive)"}, {"measurement": "normalized growth", "setting": "locus YHR200W, strain rpn10, stronger effect = lower value", "result": "0.991 (inactive)"}, {"measurement": "normalized growth", "setting": "locus YIL066C, strain RNR3, stronger effect = lower value", "result": "0.937 (inactive)"}, {"measurement": "normalized growth", "setting": "locus YIL073C, strain SPO22, stronger effect = lower value", "result": "1.21 (inactive)"}, {"measurement": "normalized growth", "setting": "locus YIL125W, strain kgd1, stronger effect = lower value", "result": "0.995 (inactive)"}, {"measurement": "normalized growth", "setting": "locus YIR030C, strain dcg1, stronger effect = lower value", "result": "0.998 (inactive)"}, {"measurement": "normalized growth", "setting": "locus YJL092W, strain hpr5, stronger effect = lower value", "result": "1 (inactive)"}, {"measurement": "normalized growth", "setting": "locus YJL095W, strain BCK1 (second series), stronger effect = lower value", "result": "0.982 (inactive)"}, {"measurement": "normalized growth", "setting": "locus YJL095W, strain BCK1, stronger effect = lower value", "result": "0.795 (active) and 0.97 (inactive)"}, {"measurement": "normalized growth", "setting": "locus YJL115W, strain asf1, stronger effect = lower value", "result": "1.04 (inactive)"}, {"measurement": "normalized growth", "setting": "locus YJL129C, strain trk1, stronger effect = lower value", "result": "0.94 (inactive)"}, {"measurement": "normalized growth", "setting": "locus YJL134W, strain LCB3, stronger effect = lower value", "result": "1 (inactive)"}, {"measurement": "normalized growth", "setting": "locus YJL154C, strain vps35, stronger effect = lower value", "result": "0.997 (inactive)"}, {"measurement": "normalized growth", "setting": "locus YJL164C, strain tpk1, stronger effect = lower value", "result": "0.944 (inactive)"}, {"measurement": "normalized growth", "setting": "locus YJL166W, strain qcr8, stronger effect = lower value", "result": "0.958 (inactive)"}, {"measurement": "normalized growth", "setting": "locus YJL168C, strain set2, stronger effect = lower value", "result": "1 (inactive)"}, {"measurement": "normalized growth", "setting": "locus YJL187C, strain SWE1 (second series), stronger effect = lower value", "result": "0.923 (inactive)"}, {"measurement": "normalized growth", "setting": "locus YJR043C, strain POL32, stronger effect = lower value", "result": "0.952 (inactive)"}, {"measurement": "normalized growth", "setting": "locus YJR066W, strain TOR1, stronger effect = lower value", "result": "0.938 (inactive)"}, {"measurement": "normalized growth", "setting": "locus YJR075W, strain HOC1, stronger effect = lower value", "result": "0.959 (inactive)"}]}
